This excerpt belongs to a sample that is enriched for hits.
IDE exosite FP – exo-site inhibitors of human IDE, primary screen, biochemical, fluorescence anisotropy, probe displacement; z-score at 20 µM; actives 6.3% (n = 17,000); purified IDE, FL-6b probe fluorescence polarization; hits give low values; AID 1259349, 2017;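 active = z-score of -3 or lower, meaning strong loss of probe binding signal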;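 note: His-tagged human IDE residues 42-1019 made in E. coli with 30 nM FL-6b probe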
* marks the source's active call; other numbers are inactive results.

SMILES | IDE exosite FP
COCC#Cc1ccc([C@@H]2[C@H](CO)N3C(=O)CN(C(=O)Nc4ccc(F)cc4)C[C@@H]23)cc1 | 2.1
CC(C)NC(=O)N1CCCCN2[C@@H](CO)[C@H](c3ccc(Br)cc3)[C@@H]2C1 | 2.7
COc1ccc(C#Cc2ccc([C@H]3[C@H]4CN(C(C)=O)CC(=O)N4[C@H]3CO)cc2)cc1 | 2.7
O=C(C[C@@H]1CC[C@@H](NC(=O)Nc2ccc(C(F)(F)F)cc2)[C@@H](CO)O1)NCc1cccc(F)c1 | 0.06
C/C=C/c1ccc([C@H]2[C@H]3CN(C(=O)c4ccncc4)CC(=O)N3[C@H]2CO)cc1 | 0.6
CN(C)CC(=O)N1[C@@H](C#N)[C@@H](c2ccc(-c3ccc(C(=O)N(C)C)cc3)cc2)[C@@H]1CO | 0.87
O=C(Nc1cccc(F)c1)N1CC(=O)N2[C@H](C1)[C@H](c1ccc(-c3ccccc3)cc1)[C@@H]2CO | -0.76
O=C(Cc1cccnc1)N1CC(=O)N2[C@H](C1)[C@@H](c1ccc(-c3cccc(F)c3)cc1)[C@@H]2CO | -7*
CC(=O)N1CCCCN2[C@H](CO)[C@H](c3ccc(-c4cccc(C)c4)cc3)[C@@H]2C1 | 3.6
Cn1cnc(S(=O)(=O)N2CCCCN3[C@H](C2)[C@@H](c2ccc(C#CC4CCCC4)cc2)[C@@H]3CO)c1 | 1.2
CN(C)CC(=O)N1CC2(C1)[C@@H](c1ccccc1)[C@@H](CO)N2C(=O)C1CC1 | 0.85
O=C(Cc1cccnc1)N1CC(=O)N2[C@@H](CO)[C@H](c3ccc(/C=C/c4ccccc4)cc3)[C@@H]2C1 | -2.7
O=C(NC1CCCCC1)N1CC(=O)N2[C@H](CO)[C@H](c3ccc(-c4cccc(F)c4)cc3)[C@@H]2C1 | -0.028
O=C1C[C@H](c2ccccc2)C(=O)N[C@H](c2ccccc2)C/C=C\C[C@H](c2ccccc2)N1 | 2.3
O=S(=O)(Cc1ccccc1)N1CCCCN2[C@@H](CO)[C@@H](c3ccc(-c4ccccc4)cc3)[C@@H]2C1 | 3
CN(C)CC#Cc1ccc([C@H]2[C@@H](CO)N3C(=O)CN(C(=O)c4cccnc4)C[C@@H]23)cc1 | 2.9
COC(=O)c1ccc(CN2CC(=O)N3[C@@H](CO)[C@H](c4ccc(-c5ccccc5F)cc4)[C@@H]3C2)cc1 | 1.6
COc1ccc(C#Cc2ccc([C@H]3[C@H](CO)N4CCCCN(C(=O)Nc5ccccc5F)C[C@@H]34)cc2)cc1 | 2.3
CCC(=O)N1CC(=O)N2[C@H](C1)[C@@H](c1ccc(-c3cccnc3)cc1)[C@@H]2CO | 1.7
CC(C)CC#Cc1ccc([C@H]2[C@H](CO)N3C(=O)CN(C(=O)Nc4ccc(F)cc4)C[C@@H]23)cc1 | 3.8
CN(C)CC(=O)N1CC(=O)N2[C@H](CO)[C@@H](c3ccc(/C=C/c4ccccc4)cc3)[C@H]2C1 | -5.6*
CO[C@@H]1CN(C)C(=O)c2ccc(NC(=O)c3cc(C)on3)cc2OC[C@@H](C)N(S(=O)(=O)c2cccc(F)c2)C[C@H]1C | 1.9
CCCNC(=O)N1CC(=O)N2[C@H](CO)[C@H](c3ccc(C#Cc4ccc(F)cc4)cc3)[C@@H]2C1 | -0.11
COc1cccc(C#Cc2ccc([C@H]3[C@H](CO)N4C(=O)CN(C(=O)c5ccncc5)C[C@@H]34)cc2)c1 | -8.4*
COc1cccc(-c2ccc([C@@H]3[C@@H](CO)N4C(=O)CN(C(=O)C5CCC5)C[C@@H]34)cc2)c1 | -12*
SMILES | IDE exosite FP
CO[C@H]1CN(C)C(=O)c2ccc(NS(=O)(=O)CC(F)(F)F)cc2OC[C@H](C)N(C(=O)NC(C)C)C[C@H]1C | -0.99
C[C@@H](NC(=O)C[C@H]1C=C[C@H](NS(=O)(=O)c2cccc(F)c2)[C@@H](CO)O1)c1ccccc1 | 1.6
COc1ccc2c3c(n(C)c2c1)[C@@H](CO)NCC31CCN(C(=O)Nc2ccc(F)cc2F)CC1 | 1.6
CC(C)CC#Cc1ccc([C@H]2[C@@H](CO)N3C(=O)CN(C(=O)Cc4ccccc4)C[C@@H]23)cc1 | 1.7
O=C(CC1CC1)N1CC(=O)N2[C@H](CO)[C@@H](c3ccc(C#Cc4ccc(F)cc4)cc3)[C@@H]2C1 | 3.3
O=C(CC1CC1)N1CC(=O)N2[C@H](CO)[C@H](c3ccc(/C=C/c4ccccc4)cc3)[C@@H]2C1 | -1.5
CO[C@@H]1CC[C@H]2CCOc3c(C#N)cccc3C(=O)N(C)C[C@@H](c3ccccc3)CC(=O)N(C)C[C@@H]1O2 | 0.9
COc1ccc(S(=O)(=O)N2C[C@@H](O)COC[C@@H]3O[C@H](CC(=O)N[C@@H]4CCN(Cc5ccccc5)C4)CC[C@H]32)cc1 | 0.81
CN1CCCCN2[C@H](C1)[C@@H](c1ccc(/C=C/c3ccccc3)cc1)[C@@H]2CO | -2.5
CCC(=O)N1CC(=O)N2[C@H](CO)[C@@H](c3ccc(-c4ccccc4C)cc3)[C@H]2C1 | -4*
Cc1ccc(-c2ccc([C@@H]3[C@@H](CO)N4C(=O)CN(C(=O)c5cccnc5)C[C@@H]34)cc2)cc1 | -3.6*
Cc1cccc(-c2ccc(C3[C@@H]4CNC[C@H]3N4)cc2)c1 (some centres undefined) | 0.37
COc1cccc(-c2ccc([C@@H]3[C@@H](CO)N(C(=O)Cc4ccccc4)[C@H]3C#N)cc2)c1 | 3.6
CC(C)(O)C#Cc1ccc([C@@H]2[C@@H](CO)N3CCCCN(C(=O)c4cccnc4)C[C@@H]23)cc1 | 3.4
O=C1[C@H](Cc2ccc(C(F)(F)F)cc2)CCn2nncc2COC[C@H]2CCCCN12 | 2.4
OC[C@@H]1[C@H](c2ccc(-c3ccccc3)cc2)[C@H]2CN(Cc3ccccn3)CCCCN12 | -0.24
Cc1ccc(-c2ccc([C@H]3[C@@H](CO)N4C(=O)CN(C(=O)c5cccnc5)C[C@H]34)cc2)cc1 | -3.1*
Cc1cccc(-c2ccc([C@@H]3[C@@H](CO)N4C(=O)CN(C(=O)c5cnccn5)C[C@@H]34)cc2)c1 | -18*
CCCC#Cc1ccc([C@H]2[C@@H](CO)N3C(=O)CN(C(=O)CN4CCOCC4)C[C@H]23)cc1 | 2.3
C[C@@H]1CN([C@@H](C)CO)C(=O)c2c(c3ccccc3n2C)-c2ccccc2CO[C@H]1CN(C)Cc1cccc(C(=O)Nc2ccccc2N)c1 | -0.067
O=C(C[C@H]1CC[C@H]2[C@@H](COC[C@@H](O)CN2S(=O)(=O)c2ccccc2F)O1)N1CCC(Cc2ccccc2)CC1 | -1.8
O=C(NC1CCCC1)N1CC(=O)N2[C@H](CO)[C@@H](c3ccc(-c4cccnc4)cc3)[C@@H]2C1 | -12*
COc1cccc(-c2ccc([C@@H]3[C@@H](CO)N4C(=O)CN(C(=O)C5CC5)C[C@@H]34)cc2)c1 | -15*
COc1cccc(C(=O)Nc2ccc3c(c2)C(=O)N(C)[C@@H]2CC[C@@H](CC(=O)N[C@H](C)c4ccccc4)O[C@H]2CO3)c1 | -1.6
O=C(C[C@H]1CC[C@H]2[C@@H](COC[C@H](O)CN2Cc2ccc3c(c2)OCO3)O1)N1CCCCC1 | 0.12
Cc1cccc(-c2ccc([C@@H]3[C@H]4CN(S(=O)(=O)c5cn(C)cn5)CCCCN4[C@H]3CO)cc2)c1 | -6.1*
O=C1CN(S(=O)(=O)c2ccccc2)C[C@H]2[C@@H](c3ccc(C#Cc4ccccc4)cc3)[C@@H](CO)N12 | 1.6
CCC(=O)N1CCCCN2[C@H](CO)[C@@H](c3ccc(C#Cc4ccccc4)cc3)[C@@H]2C1 | -9.2*
O=C(C1CCCC1)N1CC(=O)N2[C@H](C1)[C@@H](c1ccc(C#CC3CCCC3)cc1)[C@@H]2CO | 1.7
O=C1NCCOCc2cn(nn2)CC[C@@H]1Cc1ccc(F)cc1 | 1.4
